According to PubChem BioAssay AID2685 (National Center for Advancing Translational Sciences (NCATS), 2010):
The campaign covered roughly 320,000 compounds. About 2,100 (0.66%) were called active. Roughly 53% stayed inconclusive and do not appear here. The sample holds actives, similar compounds and a random draw of the others, so the mix is not that of the screen. The call rests on the fitted dose curve; in most records, active means well fitted inhibition curve with a large enough effect in the signal ratio, with a control signal flat (not every such curve was filed as active); inconclusive means small, poorly fitted or top-dose-only effect, or effect the other way, or a change in a side signal; inactive means flat fitted curve, though single readings scatter; the % refers to the signal ratio.
Potency means the concentration at half of the fitted maximal effect.

Test: qHTS Assay for Lipid Storage Modulators in Drosophila S3 Cells;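 on cell number change: cells counted by Cell Tracker Red CMTPX staining in the red channel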
Settings: BODIPY lipid droplet fluorescence, 18-24 h, cells fed with added oleic acid; cell number change: measured here: cell count max response; series mostly up to 46.1 µM
Outline: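 Drosophila S3 cells got compounds at several concentrations plus oleic acid (400 uM solution). Laser-scanning cytometry with 488 nm excitation read lipid droplets at 500-530 nm and cells at 575-640 nm. Percent activity was relative to 20 uM Triacsin C.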
With `COC(=O)c1ccc(COc2ccc(C=O)cc2)o1` the Potency was “inactive” and the cell number change was -4.2%.
With `COc1cccc(-n2c(SCC(=O)OC(C)C)nnc2-c2cccnc2)c1` the Potency was “inactive”.
With `COc1ccccc1NS(=O)(=O)c1ccc2nc(CCl)[nH]c2c1` the Potency was 0.259 µM (active) and the cell number change was -11.7%.
For `CCCNC(=O)Cn1cnc2sc(C(=O)N3CCN(Cc4ccc5c(c4)OCO5)CC3)c(C)c2c1=O`, the Potency was “inactive” and the cell number change was 8.92%.
With `COc1ccc(S(=O)(=O)NCC2CCCO2)cc1NC(=O)c1ccccc1F` (stereo not given) the Potency was 25.9 µM (active) and the cell number change was -5.13%.
With `Cc1ccc(-n2c(O)c(/C=N/n3cnnc3)c3ccccc3c2=O)cc1` the Potency was “inactive” and the cell number change was 9.27%.
With `CC1=CC(C)(C)NC(=S)N1C(C)c1ccccc1` (stereo not given) the Potency was “inactive” and the cell number change was 20.7%.
For `O=C(CSc1nnc(-c2ccncc2)n1CC1CCCO1)Nc1ccccc1Cl` (stereo not given), the Potency was “inactive” and the cell number change was 2.31%.
For `Cc1cc(Br)ccc1NC(=O)C(C)c1ccc([N+](=O)[O-])cc1` (stereo not given), the Potency was “inactive” and the cell number change was 6.98%.
In the case of `CC(=O)NC12CC3CC(C1)CC(C(=O)Nc1nc4ccc(F)cc4s1)(C3)C2`, the Potency is reported as “inactive” and the cell number change is reported as -27.9%.
In the case of `CCN(CC)CCNC(=O)c1cn(CC)c2cc(N3CCN(C(=O)c4ccco4)CC3)c(F)cc2c1=O`, the Potency is reported as “inactive” and the cell number change is reported as 3.39%.
With `Cc1nc(Cl)sc1C(=O)Nc1ccccc1Cl` the Potency was “inactive” and the cell number change was -11.3%.
For `Cc1ccc(CNC(=O)C2CCN(c3nnc(N4CCCC4=O)s3)CC2)cc1`, the Potency was “inactive” and the cell number change was 24.8%.
In the case of `Cc1ccc(CS(=O)Cc2ccc(C(=O)N3CCN(c4ccccc4)CC3)o2)cc1` (stereo not given), the Potency is reported as “inactive”.
For `O=C(CCCn1c(=O)[nH]c2ccsc2c1=O)N1CCN(c2ccccn2)CC1`, the Potency was “inactive” and the cell number change was -2.15%.
For `O=C(CCCCCNC(=O)c1ccccc1)N/N=C/c1ccco1`, the Potency was “inactive”.
For `CNCCCOc1ccc(C)cc1Br`, the Potency was 20.6 µM (active) and the cell number change was -34.9%.
In the case of `CC1Cc2ccccc2N1C(=O)c1cc2cccnc2n(C)c1=O` (stereo not given), the Potency is reported as “inactive” and the cell number change is reported as 1.02%.
With `CCOc1ccccc1N1CC(C(=O)N2CCOCC2)CC1=O` (stereo not given) the Potency was “inactive” and the cell number change was 13.3%.
With `Cc1ccc(CNC(=O)c2cc(C3CC3)nc3c2cnn3C(C)C)cc1` the Potency was “inactive” and the cell number change was -11.5%.
In the case of `O=C(O)CSc1nnc(-c2cccnc2)n1Cc1ccccc1`, the Potency is reported as “inactive” and the cell number change is reported as 0.309%.
In the case of `COc1cccc(C(=O)Nc2cccc(OC(C)=O)c2)c1`, the Potency is reported as “inactive” and the cell number change is reported as -9.37%.
In the case of `CCOCCCNc1nc2c(C)cccn2c(=O)c1/C=C1\SC(=S)N(C(C)CC)C1=O` (stereo not given), the Potency is reported as 0.461 µM (active) and the cell number change is reported as 29.9%.
With `Cc1cc(C)nc(N2CCC(C(=O)O)CC2)n1` the Potency was “inactive”.
In the case of `O=C(Cc1cccc(F)c1)N1CCCC(CO)(Cc2ccc(F)cc2F)C1` (stereo not given), the Potency is reported as “inactive” and the cell number change is reported as 17.6%.
For `O=C(NCCCN1CCOCC1)C(=O)NCC1OCCN1S(=O)(=O)c1cc(F)ccc1F` (stereo not given), the Potency was “inactive” and the cell number change was 10.3%.
For `COC(=O)c1sc(=S)n(-c2cccc(Cl)c2)c1N`, the Potency was “inactive” and the cell number change was -15.4%.
With `COc1ccc(CC(=O)Nc2ccc(C(=O)Nc3ccccc3C(=O)O)cc2)cc1OC` the Potency was “inactive” and the cell number change was 17.1%.
For `COc1cnc(-c2ccccn2)nc1Oc1c(C)cccc1C`, the Potency was “inactive”.
For `CC1CCCCN1S(=O)(=O)c1ccc2c(c1)CCN2C(=O)C1CC1` (stereo not given), the Potency was 10.3 µM (active) and the cell number change was -5.7%.
For `COc1cccc(NC(=S)NCc2cccnc2)c1`, the Potency was “inactive”.
In the case of `O=C(CSc1nnc(-c2ccncc2)n1-c1ccccc1)Nc1ccc(C(=O)O)cc1`, the Potency is reported as “inactive” and the cell number change is reported as 4.34%.
In the case of `Cc1nc(N/N=C/c2ccccn2)sc1C`, the Potency is reported as “inactive” and the cell number change is reported as -10.6%.
In the case of `COC(=O)c1c(NC(=O)CN2C(=O)NC3(CCCCC3C)C2=O)sc2c1CCC2` (stereo not given), the Potency is reported as 1.84 µM (active) and the cell number change is reported as 2.22%.
For `S=C1NCN(C2CCCCC2)CN1Cc1ccccc1`, the Potency was “inactive” and the cell number change was 2.76%.
For `CN(C)c1ccc(-c2ccc3c(=O)c4ccccc4n(C)c3c2)cn1`, the Potency was 23.1 µM (active) and the cell number change was -7.49%.
In the case of `CCCCn1c(CN2CCN(c3cccc(Cl)c3)CC2)nc2c1c(=O)n(C)c(=O)n2C`, the Potency is reported as “inactive”.
With `Cc1ccc(C2=NNC(C(O)C(O)C(O)C(C)O)S2)cc1` (stereo not given) the Potency was “inactive”.
In the case of `COc1ccc(C(CCN(Cc2ccc(OC)c(OC)c2)C(C)=O)c2ccccc2)cc1` (stereo not given), the Potency is reported as “inactive” and the cell number change is reported as -3.52%.
For `O=C(CSc1ccccc1)Nc1nnc(C2CC2)s1`, the Potency was “inactive” and the cell number change was 6.15%.
For `CC(=O)N1CCc2cc(S(=O)(=O)CCC(=O)N3CCN(c4ccccn4)CC3)ccc21`, the Potency was “inactive” and the cell number change was 3.02%.
For `Clc1ccc(Cn2ncc3c(N4CCCC4)ncnc32)cc1`, the Potency was “inactive” and the cell number change was -16%.
For `Cc1ccc(-c2nnn(CC(=O)N(Cc3ccco3)C(C(=O)NC(C)(C)C)c3cccs3)n2)o1` (stereo not given), the Potency was “inactive” and the cell number change was -15.2%.
With `O=C(/C=C/c1cccc([N+](=O)[O-])c1)N1CCN(c2ccc(F)cc2)CC1` the Potency was 20.6 µM (active) and the cell number change was 2.7%.
In the case of `O=C(NC1CC2CCCC(C1)N2C(=S)NCCc1ccccc1)C1CC1` (stereo not given), the Potency is reported as “inactive” and the cell number change is reported as -26.1%.
In the case of `CC(Sc1ccccc1)C(=O)N1CCN(S(=O)(=O)c2ccccc2F)CC1` (stereo not given), the Potency is reported as “inactive” and the cell number change is reported as -14.5%.
In the case of `CCn1c(=O)n(CC)c2cc(N3CCCC3)c(NC(=O)c3cc(Cl)ccc3OC)cc21`, the Potency is reported as 5.8 µM (active) and the cell number change is reported as -12.8%.
For `COc1cccc(CNS(=O)(=O)c2ccc3c(c2)CC(C)N3C(=O)C2CC2)c1` (stereo not given), the Potency was 11.6 µM (active) and the cell number change was -26.9%.
In the case of `O=C(Nc1ccncc1)C1CCN(S(=O)(=O)c2ccc(Cl)c(C(F)(F)F)c2)CC1`, the Potency is reported as 10.3 µM (active) and the cell number change is reported as 2.68%.
